JMJD2E inh = inhibitors of human JMJD2E histone demethylase; B2RXH2; JMJD2E catalytic domain, FDH-coupled NADH fluorescence (FDH is formaldehyde dehydrogenase); Potency, µM (highest dose often 57.1 µM), for the others: at the top dose activity change, negative = inhibition, most hits filed as inhibitors; 230,000 compounds, 1.6% hits; AID 2147;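 further: potency means the concentration at half of the fitted maximal effect; 0% = wells with enzyme and -100% = buffer wells without enzyme; nearly all actives have a fitted effect of over 50% in size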
PNC assembly inh = inhibitors of perinucleolar compartment assembly | AID 2417 | activity change (PNC), negative = inhibition, % at 10 µM | 140,000 compounds, 3.1% hits | PC3M PTB-GFP, PNC prevalence imaging, 16 h; stronger effect = lower value;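 active means readout at or below -70, meaning at least 70% loss of cells showing the perinucleolar compartment, a nuclear body marking cancer cells; inconclusive means readout between -30 and a set limit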;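 further: plate controls were DMSO wells for no effect and camptothecin positive control wells for full effect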
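PC3M cells stably expressing PTB-GFP, 750–1000 cells/well, treated 16 h at 37 °C with compound (23 nl of library stock), in duplicate. After paraformaldehyde fixation and Hoechst stain, imaged at 20x; PNC prevalence scored by image analysis.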
ALDH1A1 block = inhibitors of human aldehyde dehydrogenase 1A1; 220,000 compounds, 7.3% hits; Potency, µM (titrated, usually from 75.3 µM), for the others: top-dose activity, negative = inhibition, usual class: inhibitors; P00352; Purified ALDH1A1, NADH fluorescence, propionaldehyde substrate;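 further: potency means the concentration at half of the fitted maximal effect; plate controls were no enzyme wells and a reference inhibitor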
Target sequence (P00352 whole entry, looked up): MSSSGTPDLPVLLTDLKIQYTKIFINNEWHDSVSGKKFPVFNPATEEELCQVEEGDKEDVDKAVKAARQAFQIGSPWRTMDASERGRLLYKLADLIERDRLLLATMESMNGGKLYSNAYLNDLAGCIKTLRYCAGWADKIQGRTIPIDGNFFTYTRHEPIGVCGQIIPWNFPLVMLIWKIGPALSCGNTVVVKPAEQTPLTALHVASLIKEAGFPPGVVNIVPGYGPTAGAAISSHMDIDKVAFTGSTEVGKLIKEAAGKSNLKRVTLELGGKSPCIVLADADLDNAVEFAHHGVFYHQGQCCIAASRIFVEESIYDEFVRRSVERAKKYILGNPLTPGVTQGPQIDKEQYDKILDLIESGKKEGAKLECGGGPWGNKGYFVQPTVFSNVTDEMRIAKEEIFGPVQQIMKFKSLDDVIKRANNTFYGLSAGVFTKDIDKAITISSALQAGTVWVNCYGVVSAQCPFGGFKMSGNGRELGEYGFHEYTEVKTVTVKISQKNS
HPGD inh = inhibitors of human 15-hydroxyprostaglandin dehydrogenase (HPGD). P15428. purified HPGD, NADH fluorescence kinetic, PGE2 substrate. Potency, µM, inactives show at the highest dose activity change, negative = inhibition, actives largely listed as inhibitors. 150,000 compounds, 4.3% hits. AID 894; further: potency means the concentration at half of the fitted maximal effect
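NADH formation kinetics: reaction with 30 uM PGE2 and 1 mM NAD+ (final), 20 nM enzyme, Tris-HCl pH 8 with Tween 20, after 15 min compound preincubation at room temperature. Fluorescence change, last versus first of five reads.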
* hit, by the source's call; ? = inconclusive; / = no result shown; ! = a repeat was not active; [ ] = dose if it differs, or a comment. In the library only some 11% were active in any assay of this set; here they are far more common. Unless noted, the call rests on the fitted dose curve; in most records, active means well fitted inhibition curve with a large enough effect (not every such curve was filed as active); inconclusive means small, poorly fitted or top-dose-only effect, or another doubt; inactive means no such curve, though single readings can be large or run the other way. Unless noted, on the % scale 0 is the no-effect control and ±100 the full control effect.

SMILES	JMJD2E inh	PNC assembly inh	ALDH1A1 block	HPGD inh
CC(C)=CCC1=C(O)c2ccccc2C(=O)C1=O	?	/	?	-17.0%
O=C1c2ccccc2C(O)N1Cc1ccc2c(c1)OCO2 (stereo unspecified)	-13.4%	22.8	3.7%	15.8µM*
Nc1cc(=O)[nH]c(SCC(=O)NNC(=O)Cc2ccccc2)n1	-4.4%	/	-7.8%	/
CC(=O)N(c1nc(CCl)cs1)c1cccc(C)c1C	-20.5%	/	?	/
CN(C(=O)COC(=O)c1ccc(-c2ccc(O)cc2)cc1)C1CCS(=O)(=O)C1 (stereo unspecified)	?	/	13.5%	/
CC(C)Sc1nc(-c2ccccc2)cc(=O)[nH]1	-0.3%	-13.7	20µM*	-29.7%
CC1CCc2c(C(=O)Nc3ccccn3)csc2C1 (stereo unspecified)	-1.1%	/	/	/
O=C(COc1ccccc1)NC(=S)N1CCc2ccccc21	-5.0%	-25.9	?	-23.0%
Cc1ccsc1/C=N/NC(=O)c1cc(-c2ccncc2)nc2ccccc12	2.7%	-109.0*	?	-20.6%
CC1=C(CC(=O)c2ccc(Cl)cc2)C(=O)c2ccccc2C1=O	?	-19.2	2.51µM*	-26.5%
Cc1cc(C(=O)N/N=C2\CCCC(=O)C2)c2ccccc2n1	3.4%	-18.8	-3.3%	-4.8%
CN(C)c1ccc(C(=O)Nc2cc(C(F)(F)F)ccc2-n2cncn2)cc1	?	-92.4*	?	-22.8%
CCn1cc(C(=S)N2CCC(C(N)=O)CC2)c2ccccc21	-7.1%	/	-4.4%	/
O=C(Oc1cccccc1=O)c1ccccc1	-5.1%	/	-2.1%	/
C=CCN1c2ccccc2[C@]23C[C@@H](C(=O)OC)N(C(=O)COCc4ccccc4)C2=NC(C(=O)OC)=C(C(=O)OC)[C@H]13	1.5%[11.4 µM]	/	6.9%[13.5 µM]	0.3%
COC(=O)c1ccc2c(=O)n(CCN3CCOCC3)c(SCC(=O)C(C)(C)C)nc2c1	0.0%	40.4	12.6µM*	-8.8%
CCn1c(O)c(C=Nc2ccccc2)sc1=S	-27.7%	/	?	/
Cc1ccc(-c2nnc3ccc(SCC(=O)Nc4cc(C)on4)nn23)cc1	?	-0.9	1.6%	-25.9%
O=C(N=NC(=O)c1ccc2c(O)n(C3CCCCC3)c(O)c2c1)c1cccnc1	-4.0%	55.7	2.24µM*	-17.0%
CCOC(=O)/C(=N\Nc1ccccc1)P(=O)(c1ccccc1)c1ccccc1	-3.3%	/	/	/
O=C(Nc1sc2c(c1C(=O)O)CCCC2)c1cccs1	-0.9%	26.7	-11.2%	25.1µM*
Cn1c(O)c(N=NC(=O)CNC(=O)c2ccco2)c2ccccc21	-2.1%	12.6	-1.6%	-9.5%
COc1ccc(NS(=O)(=O)c2ccc(/C=C/C(=O)O)cc2)cc1S(=O)(=O)N1CCOCC1	-4.7%	/	-7.7%	/
O=[N+]([O-])c1ccc(NNC(=S)Nc2ccc(F)cc2)cc1	-18.9%	?	1.26µM*	22.4µM*
COCc1ccc([C@@H]2C[C@H]3CN(Cc4ccccc4C)C(=O)[C@]34CCCN24)o1	0.6%	/	20µM*	/
SMILES	JMJD2E inh	PNC assembly inh	ALDH1A1 block	HPGD inh
O=C(CCCCCCCC(=O)c1ccccc1)c1ccccc1	-12.6%	/	2.8%	/
COCC(=O)N1CCC2(CCCN(c3ccncc3)C2)CC1	/	/	1.6%	-4.7%
CCN1CCN(C(=S)c2ccc(Cl)cc2)CC1	-2.7%	19.1	?	10µM*
Cn1c(=O)c2c(nc(SCCN3CCOCC3)n2Cc2ccccc2Cl)n(C)c1=O	5.3%	-10.5	-6.8%	-11.8%
Cc1ccc(OCC(O)Cn2c(N3CCOCC3)nc3c2c(=O)[nH]c(=O)n3C)cc1 (stereo unspecified)	5.0%	-94.0*	3.3%	/
O=c1[nH]c2cc3c(cc2cc1CN(CCCO)Cc1nnnn1Cc1ccc(F)cc1)OCO3	?	22.6	?	?
CCCCN(CC)C(=O)c1ccc(-c2ccccc2)cc1	-8.3%	28.4	-2.6%	2µM*
Cc1ccc(C2OC(=O)c3ccccc32)cc1 (stereo unspecified)	4.6%	19.6	-9.5%	-9.6%
O=C(CN1CCN(S(=O)(=O)c2ccc(Br)cc2)CC1)N/N=C/c1cccnc1	-2.1%	-90.1*	-0.6%	-5.2%
CN1CCN(C(=O)c2cc(C(C)(C)C)cc(C(C)(C)C)c2)CC1	3.8%	/	16.1%	/
COc1ccccc1NC1=C(N2CCCCC2)C(=O)c2ccccc2C1=O	-25.4%	-84.7*	10µM*	-4.4%
COc1ccc(-c2n[nH]c(=S)n2C2CCCCC2)cc1	-1.2%	?	?	17.8µM*
O=C(NC1CCN(Cc2ccccc2)CC1)c1ccc(-n2c(=O)c(=O)[nH]c3ccccc32)cc1	/	/	3.9%	0.2%
CCC(CO)n1c(SCc2cc(=O)oc3cc(C)ccc23)nc2ccccc2c1=O (stereo unspecified)	-7.9%	?	4.47µM*	-12.3%
O=C(CCl)Oc1ccc2occ(C(=O)c3cccs3)c2c1	-1.1%	18.2	0.794µM*	-21.5%
COc1ccc(S(=O)(=O)Nc2cc(C(=O)NC3CCCCCC3)ccc2N2CCOCC2)cc1	-13.6%	55.5	3.55µM*	-11.3%
CC(C)(C)c1ccc(CN2CCN([C@H](c3ccccc3)c3ccc(Cl)cc3)CC2)cc1	/	/	-2.7%[13.5 µM]	3.4%
O=C1c2cccc([N+](=O)[O-])c2C(=O)N1c1ncn[nH]1	/	/	7.9%[13.5 µM]	-5.1%
CCOC(=O)c1ccc(N(CC(=O)NC2CCCC2)C(=O)CNC(=O)c2ccco2)cc1	0.6%	-85.5*	-8.1%	-5.8%
CCOC(=O)c1sc(N)c(C(=O)OCC)c1COC(=O)C1CC(=O)N(Cc2ccco2)C1 (stereo unspecified)	-6.4%	41.1	20µM*	-20.9%
CN(C)C(=O)c1c(C(F)(F)F)nn(C)c1Cl	-3.2%	/	0.9%	/
CN(C)CCO[C@](C)(c1ccccc1)c1ccccn1	5.8%[25.5 µM]	/	4.1%[20.9 µM]	-6.4%
CCCCn1c(-c2csc(C(C)C)c2)n[nH]c1=S	-13.5%	-109.0*	7.94µM*	?
COc1ccc(CNC(=O)C2=C(C)C(=O)OC23CCC(C)CC3)cc1 (stereo unspecified)	6.1%	-8.0	5.62µM*	-8.0%
CCC(=O)Nc1ccc(SC#N)cc1C	-0.9%	-7.7	2.51µM*	-16.2%
SMILES	JMJD2E inh	PNC assembly inh	ALDH1A1 block	HPGD inh
CCn1c(-c2ccccc2)c(C(=O)CCl)c2ccccc21	-24.4%	/	6.31µM*	/
Cc1cc(C)n2[nH]c(=O)c(N=Nc3ccc(S(N)(=O)=O)cc3)c2n1	?	/	2.0%	/
O=C(CSc1ccc(-c2ccco2)nn1)NCc1ccccc1	9.0%	-24.1	?	?
CC(C)c1nc2sc3c(=O)[nH]c(=S)[nH]c3c2c2c1CCC2	3.1%	41.9	?	15.8µM*
COc1ccc(C(C)C(=O)c2ccc(O)cc2O)cc1 (stereo unspecified)	-6.1%	/	-1.0%	-8.9%
CCCCOC(=O)CNc1n[nH]c(=S)[nH]c1=O	4.1%	?	?	25.1µM*
CCN(CC)c1ccc(/C=N/NS(=O)(=O)c2ccc(CNC(C)=O)cc2)cc1	-11.9%	2.7	?	-11.2%
Cc1ccc2nc(SC(C)C(=O)Nc3cccc([N+](=O)[O-])c3)[nH]c2c1 (stereo unspecified)	-3.3%	-83.6*	-0.9%	?
CCc1cccc2c1NC(=O)C2(O)CC(=O)c1cccs1 (stereo unspecified)	1.8%	/	14.1µM*	/
CN(C)S(=O)(=O)c1cccc(-c2nnc3n2CCCCC3)c1	9.5%	/	/	/
Cc1ccc(CNC(=O)COc2ccc(C(=O)c3ccc(F)cc3)cc2)cc1	3.1%	-20.3	?	39.8µM*

Screening results as filed in PubChem BioAssay.
